Laboratory results taken from PubChem BioAssay AID932 (The Scripps Research Institute Molecular Screening Center, 2007).
In all, about 200,000 compounds went through this assay and about 5,100 (2.5%) were called active. The sample as a whole holds a higher share of actives than the screen did. Values without a mark were called inactive.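 Rule for the calls: active = activation above the screen-wide mean activation plus 3 SD (cut at about 130% in these data); inactive = the rest.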

Test: potentiators of IFN-gamma driven STAT1 reporter – cell-based, HTS, luciferase reporter, primary screen (AID 932);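 note: raw ratio to IFN-gamma control signal so 100% means no change and 0% no light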
Conditions: NIH 3T3 STAT1-luciferase reporter, luminescence, at 5.5 µM, stronger effect = higher value, 100% = IFN-gamma alone, no compound

In order of rising activation (% of control):
1. COc1ccc(C(=O)/C=C/Nc2ccccn2)cc1  23.6%
2. Cc1ccc(NC(=S)N(CCCN2CCCC2)Cc2cccn2Cc2ccc(Cl)cc2)cc1  85.3%
3. COc1cccc(NC(=O)CN(C)C(C)C(=O)Nc2ccc(C#N)cc2)c1 (stereo unspecified)  90.8%
4. Cc1ccc(/C=N/NC(=O)Cn2ccc(C(F)(F)F)n2)o1  94.7%
5. CCn1c(C)nc2cc(C(=O)NNS(=O)(=O)c3ccc(C)cc3C)ccc21  95%
6. O=C(CSc1nnc2ccc(-c3ccncc3)nn12)N1CCCCC1  95.3%
7. CCSC1=NCCN1C(=O)c1ccc(S(=O)(=O)N(CC)CC)cc1  95.6%
8. COc1cc(-c2nc(-c3ccncc3)no2)cc(OC)c1OC  97.3%
9. Cc1ccc(NC(=S)N(CCN2CCCCC2)Cc2ccco2)cc1C  98%
10. C=CCC1(CC=C)CCCN1C(=O)CC1C(=O)NCCN1Cc1ccccc1OC (stereo unspecified)  98.1%
11. Cc1ccc(S(=O)(=O)NCCc2nnc3ccc(SCc4cccnc4)nn23)cc1  99%
12. COc1cccc(/C=N/NC(=O)C(=O)N2CCCC2)c1  99%
13. COc1ccc2ccccc2c1CNc1nnnn1C  99.2%
14. CCc1nnc(NC(=O)CSc2nc(SC)ns2)s1  101%
15. CCC(=O)Nc1c(C)n[nH]c1C  102%
16. CCOc1nc(-c2ccc(OC)cc2)ccc1-c1noc(-c2cc(OC)c(OC)c(OC)c2)n1  102%
17. CCOC(=O)c1ccc2c(c1)nc(SCC(=O)NC(C)C)n2CC  103%
18. CCn1c(C(C)C)n[nH]c1=S  103%
19. COc1ccc(-n2cc(CN(C)Cc3n[nH]c(=O)[nH]3)c(-c3cccc(F)c3)n2)cc1  104%
20. O=C(CSc1ccc(-c2cccs2)nn1)Nc1ccccc1F  104%
21. COc1ccc2nc(/N=C(\N)NC(=O)Nc3ccccc3)nc(C)c2c1  104%
22. CC(Nc1nc(N2CCN(CCO)CC2)nc2ccccc12)c1ccccc1 (stereo unspecified)  106%
23. O=C(N/N=C/c1ccc([N+](=O)[O-])cc1)C(=O)N1CCCC1  107%
24. Cc1cccc(CSc2nnc(NC(=O)CSc3nnc(C)s3)s2)c1  107%
25. CCC(=O)Nc1ccc(C(=O)Nc2cc(C)on2)cc1  107%
26. CN(CCC1CCOCC1)Cc1cn[nH]c1-c1ccc(-c2ccccc2)cc1  115%

For `COc1ccc(-c2noc(-c3cccc(OC)c3OC)n2)cc1OC`, the activation (% of control) was 144% (active).
With `O=C(N/N=C/c1ccc2c(c1)OCO2)C(=O)N1CCCC1` the activation (% of control) was 132% (active).
For `Cc1cccc(CSc2ccc(-c3cccs3)nn2)c1`, the activation (% of control) was 130% (active).
For `CCOC(=O)c1ccc2c(c1)nc(C)n2CC`, the activation (% of control) was 130% (active).
For `Cc1cc(N/C=C\C(=O)c2ccc(Cl)c(Cl)c2)no1`, the activation (% of control) was 135% (active).
